Screening results from PubChem.
USP1-UAF1 inh – inhibitors of human USP1/UAF1 deubiquitinase; AID 743255; O94782; recombinant USP1/UAF1, Ub-Rhodamine cleavage fluorescence; Potency, µM (series often up to 57.1 µM), most hits filed as inhibitors; 0.23% of 390,000 active; further: nearly all actives have a fitted effect of over 60% in size
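In this screen, compounds sit with the deubiquitinase complex (1nM) for 15 min at room temperature before Ub-Rho is added at 150nM final. Fluorescence rise is then followed for 6 reads every 60 seconds.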
PI5P4K alpha inh – inhibitors of human PI5P4K alpha; P48426; PI5P4Kalpha enzyme, ADP-Glo luminescence, 60 min; active compounds read low; max response, %; 1.2% of 330,000 active; AID 652105; active means max response of -50% or lower; inconclusive means between -30% and -50%; inactive means -30% or higher; further: value at the top dose of about 77 µM
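Compounds were pin-transferred onto PI5P4Kalpha and substrate in HEPES pH 7.4 buffer with EGTA, CHAPS and 5% DMSO. ATP (5 microM final) started the reaction, which ran 60 minutes at room temperature before ADP-Glo detection.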
WRN inhibitor – WRN helicase (human) inhibition; Potency, µM (titrated, usually from 114 µM), hits mostly inhibitors; 0.46% of 360,000 active; AID 651768; WRN helicase unwinding, fluorescent forked duplex, kinetic; Q14191; further: nearly all actives have a fitted effect of over 55% in size
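WRN at 20 nM final preincubated with compound 15 min at room temperature; reaction started with 100 nM fluorophore/quencher forked duplex oligonucleotide and 2 mM ATP final. Unwinding followed kinetically by red fluorescence (ex 525, em 598 nm).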
PLK1 PBD block – PLK1 (human) polo-box domain binding inhibition | 2.8% of 360,000 active | Plk1 PBD binding of FITC phosphopeptide, fluorescence polarization | P53350 | Potency, µM, actives largely listed as inhibitors; further: series mostly up to about 57 µM; nearly all actives have a fitted effect of over 65% in size
USP2a block – inhibitors of human ubiquitin-specific protease USP2a. USP2 core, Ub-CHOP2 coupled fluorogenic reporter, 485/531. 0.01% of 330,000 active. AID 463254. Potency, µM (doses to about 38.3 µM), most hits filed as inhibitors. O75604
Target sequence (O75604 whole entry, looked up): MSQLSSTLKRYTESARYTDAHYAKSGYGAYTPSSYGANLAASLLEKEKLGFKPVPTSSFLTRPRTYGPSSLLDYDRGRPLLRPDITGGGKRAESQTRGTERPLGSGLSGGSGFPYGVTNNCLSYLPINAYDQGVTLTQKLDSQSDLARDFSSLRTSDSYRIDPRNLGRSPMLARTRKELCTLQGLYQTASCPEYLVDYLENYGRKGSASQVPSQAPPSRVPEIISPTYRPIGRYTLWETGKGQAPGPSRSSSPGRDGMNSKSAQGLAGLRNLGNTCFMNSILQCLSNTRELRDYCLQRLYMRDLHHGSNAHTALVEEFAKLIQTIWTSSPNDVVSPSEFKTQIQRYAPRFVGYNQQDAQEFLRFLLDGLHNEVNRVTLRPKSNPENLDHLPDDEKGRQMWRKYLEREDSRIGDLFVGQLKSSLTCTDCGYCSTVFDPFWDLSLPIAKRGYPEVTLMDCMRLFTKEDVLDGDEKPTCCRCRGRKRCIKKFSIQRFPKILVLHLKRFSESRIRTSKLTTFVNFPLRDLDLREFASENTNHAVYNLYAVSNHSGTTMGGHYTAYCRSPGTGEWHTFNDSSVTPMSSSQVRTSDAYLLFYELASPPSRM
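USP2 core (10nM final) preincubated 30min RT with compound in 20mM Tris-HCl pH 8.0, 2mM CaCl2, 2mM beta-mercaptoethanol, 0.05% CHAPS; 25nM Ub-CHOP2 plus 25nM reporter substrate added, fluorescence (Ex485/Em531) read after 60min.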
A number is an active result; [ ] = another dose, or the depositor's remark. In the library only some 3.3% were active in any assay of this set; here they are far more common. Unless noted, the call rests on the fitted dose curve; in most records, active means well fitted curve in the direction sought with a large enough effect; inconclusive means small, poorly fitted or top-dose-only effect, or another doubt; inactive means no such curve, though single readings can be large; an effect the other way counts as inactive or inconclusive.

Cc1ccc(S(=O)(=O)Cc2cc(F)c([N+](=O)[O-])cc2[N+](=O)[O-])cc1 was read as USP1-UAF1 inh inactive, PI5P4K alpha inh inactive, WRN inhibitor inactive, PLK1 PBD block 2.4µM and USP2a block inactive.
`COc1cccc(N2CCN(C(=O)c3cnc4c(-c5ccc(F)cc5)c(C)nn4c3C)CC2)c1` gave USP1-UAF1 inh inactive.
For CC(Sc1nc(-c2ccccc2)cc(C(F)(F)F)n1)C(=O)Nc1sc2c(c1C#N)CCC2 (centres undefined) the results were USP1-UAF1 inh inactive, WRN inhibitor inactive, PLK1 PBD block 23.8µM and USP2a block inactive.
`COCCn1c(SCC(=O)NC(=O)NC(C)(C)C)nc2ccccc21` gave USP1-UAF1 inh inactive, WRN inhibitor inactive, PLK1 PBD block inactive and USP2a block inactive.
Screening COc1cc(C(=S)N2CCOCC2)cc(OC)c1OC(=O)c1ccc(F)cc1 returned USP1-UAF1 inh inactive, PI5P4K alpha inh inactive, WRN inhibitor inactive, PLK1 PBD block 12µM and USP2a block inactive.
For CCOC(=O)CCn1c(=O)c2cccn2c2cccnc21 the results were USP1-UAF1 inh inactive.
For COc1ccc(S(=O)(=O)Cc2ccc(C(=O)NC(C)C)o2)cc1 the results were USP1-UAF1 inh inactive, PI5P4K alpha inh inactive, WRN inhibitor inactive, PLK1 PBD block 21µM and USP2a block inactive.
For CCOc1ccc(CCNC(=O)c2ccc(CS(=O)Cc3cccc(Cl)c3)o2)cc1 (centres undefined) the results were USP1-UAF1 inh inactive, PI5P4K alpha inh inactive, WRN inhibitor inactive, PLK1 PBD block 26.7µM and USP2a block inactive.
Screening CCOc1ccccc1C(=O)Nc1cc2c(cc1N1CCOCC1)n(C)c(=O)n2C returned USP1-UAF1 inh inactive.
Screening Cn1c(=O)c2c(nc(SCC(=O)NCC3CCCO3)n2Cc2ccc(F)cc2)n(C)c1=O (centres undefined) returned USP1-UAF1 inh inactive, PI5P4K alpha inh inactive, WRN inhibitor inactive, PLK1 PBD block 30µM and USP2a block inactive.
Screening Cc1ccc(Cn2c(C)c3cnn(CC(=O)NCCc4ccc(Cl)cc4)c(=O)c3c2C)cc1 returned USP1-UAF1 inh inactive.
COc1ccc(NC(=O)c2cc(S(=O)(=O)N3CCCC3)ccc2OC)cc1 was read as USP1-UAF1 inh inactive, PI5P4K alpha inh inactive, WRN inhibitor inactive, PLK1 PBD block 16.8µM and USP2a block inactive.
Screening CCCC12CN3CC(C)(CN(C1)C3c1ccc(CC)cc1)C2=O (centres undefined) returned USP1-UAF1 inh inactive.
For O=C1c2ccccc2S(=O)(=O)c2cc(-c3nn[nH]n3)ccc21 the results were USP1-UAF1 inh inconclusive, PI5P4K alpha inh -73, WRN inhibitor inactive and PLK1 PBD block inactive.
`Cc1ccc(-c2nc3[nH]c(=O)cc(NC(=O)c4cccs4)n3n2)cc1` gave USP1-UAF1 inh inactive, PI5P4K alpha inh inactive, WRN inhibitor inactive, PLK1 PBD block inactive and USP2a block inactive.
For CCCCCCCCCCCCCCC(O)C[N+](C)(CCO)CCO (centres undefined) the results were USP1-UAF1 inh inactive, PI5P4K alpha inh -72, WRN inhibitor inconclusive and PLK1 PBD block inactive.
CCCCN(C)c1nnc(NC(=O)Nc2cccc(C(C)=O)c2)s1 was read as USP1-UAF1 inh inactive.
`Cc1cccc(C)c1-n1cccc1/C=C1/C(=N)N2C(=NC1=O)SN=C2S(C)(=O)=O` gave USP1-UAF1 inh inactive, PI5P4K alpha inh inactive, WRN inhibitor inactive[11.6 µM], PLK1 PBD block 21.2µM and USP2a block inactive.
For CCOc1ccc(NC(=O)NCCn2nnc3cc(S(=O)(=O)N(C)C)ccc32)cc1 the results were USP1-UAF1 inh inactive.
CC(=Cc1ccccc1)C=C1SC(=S)N(CCCC(=O)Nc2ccc(C(=O)O)c(O)c2)C1=O was read as PI5P4K alpha inh -57, WRN inhibitor inconclusive and PLK1 PBD block inconclusive.
For Cc1cc(C)n(CC(=O)Nc2ccc(F)c(F)c2)c(=O)c1C#N the results were USP1-UAF1 inh inactive.
CN(C)c1ccc(C(CNC(=O)c2c(F)cccc2Cl)N2CCOCC2)cc1 (centres undefined) was read as USP1-UAF1 inh inactive.
Cc1cc(/C=c2/sc3nc4ccccc4n3c2=O)c(C)n1-c1ccccn1 was read as USP1-UAF1 inh inactive, WRN inhibitor inactive, PLK1 PBD block inactive and USP2a block inactive.
